Measurements as given in PubChem BioAssay (NCI).
Compounds without any hit were thinned out: in the full panel of roughly 83,000, 20% have a hit.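 Each cell line was grown in a 96-well plate and treated with one concentration of compound for 48 hours. Values below 10 were considered active.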 Calls of active or inactive are those of the source.

Columns and labels:
Assay in all cases: NCI-60 one-dose screen, 48 h (100 = growth as untreated, 0 = no growth, -100 = all killed)
Settings in all cases: 10 µM unless noted
RPMI-8226 leukemia = system: RPMI-8226 leukemia
OVCAR-8 ovarian = system: OVCAR-8 ovarian
OVCAR-5 ovarian = system: OVCAR-5 ovarian
OVCAR-4 ovarian = system: OVCAR-4 ovarian
SK-OV-3 ovarian = system: SK-OV-3 ovarian
IGROV1 ovarian = system: IGROV1 ovarian
OVCAR-3 ovarian = system: OVCAR-3 ovarian
NCI/ADR-RES ovarian = system: NCI/ADR-RES ovarian
T-47D breast = system: T-47D breast
HS 578T breast = system: HS 578T breast

Measured: growth

O=C(CCc1nnc2sc(-c3ccc(Cl)cc3Cl)nn12)c1nc2ccccc2[nH]1
active: RPMI-8226 leukemia 2% | OVCAR-8 ovarian -30.9% | OVCAR-5 ovarian -52.6% | OVCAR-4 ovarian -54% | SK-OV-3 ovarian -52.4% | IGROV1 ovarian 0.377% | OVCAR-3 ovarian -80.6% | NCI/ADR-RES ovarian -0.815% | T-47D breast -68.4%

CC(C)[C@H]1CC[C@H]2[C@@H](CC[C@H]3[C@](C)(CN)CCC[C@]23C)C1
inactive: RPMI-8226 leukemia 21.6% | OVCAR-8 ovarian 97.9% | OVCAR-5 ovarian 74.7% | OVCAR-4 ovarian 67.6% | SK-OV-3 ovarian 111% | IGROV1 ovarian 92.6% | OVCAR-3 ovarian 22.7% | HS 578T breast 94.6% | NCI/ADR-RES ovarian 89.5% | T-47D breast 64%

O=C1OCC/C1=C\OCCCO/C=C1\CCOC1=O
inactive: RPMI-8226 leukemia 105% | OVCAR-8 ovarian 106% | OVCAR-5 ovarian 107% | OVCAR-4 ovarian 99.5% | SK-OV-3 ovarian 114% | OVCAR-3 ovarian 110% | HS 578T breast 112% | NCI/ADR-RES ovarian 104% | T-47D breast 103%

O=C1Nc2ccccc2C12Nc1cc(Cl)ccc1S2 (stereo not drawn)
inactive: RPMI-8226 leukemia 42% | OVCAR-8 ovarian 104% | OVCAR-5 ovarian 104% | OVCAR-4 ovarian 70.4% | SK-OV-3 ovarian 70.9% | OVCAR-3 ovarian 76.3% | HS 578T breast 135% | NCI/ADR-RES ovarian 97.2% | T-47D breast 42.4%

CCOC(=O)C(C(C)=O)c1nc2sc3cc(Cl)ccc3n2c(=N)c1C#N (stereo not drawn)
inactive: RPMI-8226 leukemia 97.9% | OVCAR-8 ovarian 80.9% | OVCAR-5 ovarian 114% | OVCAR-4 ovarian 77.9% | SK-OV-3 ovarian 84.6% | OVCAR-3 ovarian 107% | HS 578T breast 28.8% | NCI/ADR-RES ovarian 87.2% | T-47D breast 77.9%

COc1ccc(Cn2cc3c(c2-c2ccccc2)CCc2cncnc2-3)cc1
inactive: RPMI-8226 leukemia 19.6% | OVCAR-8 ovarian 70.5% | OVCAR-5 ovarian 76.7% | OVCAR-4 ovarian 93.1% | SK-OV-3 ovarian 76.8% | OVCAR-3 ovarian 29.6% | HS 578T breast 63.2% | NCI/ADR-RES ovarian 12.3% | T-47D breast 46.7%

CN1CCCC1c1cccnc1 (stereo not drawn)
inactive: RPMI-8226 leukemia 70.7% | OVCAR-8 ovarian 111% | OVCAR-4 ovarian 104% | SK-OV-3 ovarian 116% | OVCAR-3 ovarian 117% | HS 578T breast 112% | T-47D breast 110%
active: OVCAR-5 ovarian -6.38% | NCI/ADR-RES ovarian -37%

c1cncc(CNc2ccccc2-c2nnc(Nc3ccc4c(c3)OCO4)o2)c1
inactive: RPMI-8226 leukemia 27.5% | OVCAR-8 ovarian 26.1% | OVCAR-5 ovarian 25.2% | OVCAR-4 ovarian 36.3% | HS 578T breast 35.4% | NCI/ADR-RES ovarian 19.4% | T-47D breast 43.5%
active: SK-OV-3 ovarian -3.15% | OVCAR-3 ovarian -22%

COc1cc2c(c(OC)c1OC)CCc1cnoc1-2
inactive: RPMI-8226 leukemia 98.1% | OVCAR-8 ovarian 102% | OVCAR-5 ovarian 91.9% | OVCAR-4 ovarian 95% | SK-OV-3 ovarian 109% | OVCAR-3 ovarian 116% | HS 578T breast 106% | NCI/ADR-RES ovarian 94.3%

O=c1ccn(C2OC(CO)C(O)C2F)c(=O)[nH]1 (stereo not drawn)
inactive: RPMI-8226 leukemia 106% | OVCAR-8 ovarian 115% | OVCAR-5 ovarian 94% | OVCAR-4 ovarian 110% | SK-OV-3 ovarian 114% | OVCAR-3 ovarian 109% | HS 578T breast 140% | NCI/ADR-RES ovarian 98.5% | T-47D breast 90%

O=C1C2C3C=CC(O3)C2C(=O)N1Nc1ccccc1 (stereo not drawn)
inactive: RPMI-8226 leukemia 108% | OVCAR-8 ovarian 105% | OVCAR-5 ovarian 97.4% | OVCAR-4 ovarian 102% | SK-OV-3 ovarian 118% | OVCAR-3 ovarian 113% | HS 578T breast 111% | NCI/ADR-RES ovarian 105% | T-47D breast 112%

Cc1cc(C)c2c(c1)N1OC(C2)C[C@H]1/C=C/c1ccccc1 (stereo partly drawn)
inactive: RPMI-8226 leukemia 94.9% | OVCAR-8 ovarian 102% | OVCAR-5 ovarian 99% | OVCAR-4 ovarian 81.8% | SK-OV-3 ovarian 116% | OVCAR-3 ovarian 116% | HS 578T breast 122% | NCI/ADR-RES ovarian 95.9% | T-47D breast 93.6%

O=[N+]([O-])c1ccc(Oc2cccc(C(F)(F)F)c2)c([N+](=O)[O-])c1
inactive: RPMI-8226 leukemia 79.3% | OVCAR-8 ovarian 12.7% | OVCAR-5 ovarian 68.1% | OVCAR-4 ovarian 98.2% | SK-OV-3 ovarian 44.5% | OVCAR-3 ovarian 44.9% | HS 578T breast 105% | NCI/ADR-RES ovarian 29.1% | T-47D breast 48%

N#Cc1ccc(NC(=O)Nc2ccc(Oc3ccc(NC(=O)Nc4ccc(C#N)cc4)cc3)cc2)cc1
active: RPMI-8226 leukemia -56.2% | T-47D breast 2.9%
inactive: OVCAR-8 ovarian 31% | OVCAR-5 ovarian 47.4% | OVCAR-4 ovarian 33.8% | SK-OV-3 ovarian 58.7% | OVCAR-3 ovarian 11.1% | HS 578T breast 38.9% | NCI/ADR-RES ovarian 48.9%

O=[N+]([O-])c1ccc2c(c1)S(=O)c1cc([N+](=O)[O-])ccc1N2
inactive: RPMI-8226 leukemia 103% | OVCAR-8 ovarian 101% | OVCAR-5 ovarian 95.3% | OVCAR-4 ovarian 100% | SK-OV-3 ovarian 103% | OVCAR-3 ovarian 113% | HS 578T breast 99.7% | NCI/ADR-RES ovarian 102%

O=C1NC(=O)/C(=C\c2ccccc2)C2=C1CCCC2
active: OVCAR-8 ovarian -6.04% | OVCAR-3 ovarian -73.9%
inactive: RPMI-8226 leukemia 51.3% | OVCAR-5 ovarian 80% | OVCAR-4 ovarian 91.2% | SK-OV-3 ovarian 152% | HS 578T breast 35.2% | NCI/ADR-RES ovarian 61.2% | T-47D breast 198%

O=C(Nc1cccc([N+](=O)[O-])c1)c1cccc(C(=O)Nc2cccc([N+](=O)[O-])c2)c1
active: HS 578T breast 9.17%
inactive: RPMI-8226 leukemia 65.9% | OVCAR-8 ovarian 28.6% | OVCAR-5 ovarian 95.6% | OVCAR-4 ovarian 56.9% | SK-OV-3 ovarian 68.6% | OVCAR-3 ovarian 71.1% | NCI/ADR-RES ovarian 62.2% | T-47D breast 68.4%

Cc1ccc2c(c1)C(=O)/C(=C/c1ncc([N+](=O)[O-])n1C)O2
active: RPMI-8226 leukemia -12.4% | OVCAR-8 ovarian -30.8% | OVCAR-5 ovarian 8.96% | SK-OV-3 ovarian 0.948% | OVCAR-3 ovarian -46.9% | HS 578T breast -10.2% | NCI/ADR-RES ovarian -3.98%
inactive: OVCAR-4 ovarian 21.8%

Cc1cc(NC(=O)Nc2cccc3ccccc23)no1
inactive: RPMI-8226 leukemia 102% | OVCAR-8 ovarian 105% | OVCAR-5 ovarian 98.9% | OVCAR-4 ovarian 103% | SK-OV-3 ovarian 103% | OVCAR-3 ovarian 113% | HS 578T breast 107% | NCI/ADR-RES ovarian 103% | T-47D breast 87.6%

O=C(Nc1ccc(Cl)cc1Cl)Nc1ccc(-c2cccnc2)cc1N1CCC(CO)CC1
active: RPMI-8226 leukemia 9.15% | SK-OV-3 ovarian 4.28%
inactive: OVCAR-8 ovarian 32.8% | OVCAR-5 ovarian 48.5% | OVCAR-4 ovarian 53.2% | OVCAR-3 ovarian 24.9% | HS 578T breast 36.4% | NCI/ADR-RES ovarian 30.7% | T-47D breast 17.5%

Clc1ncn[nH]1
inactive: RPMI-8226 leukemia 102% | OVCAR-8 ovarian 92% | OVCAR-5 ovarian 107% | OVCAR-4 ovarian 100% | SK-OV-3 ovarian 96.3% | OVCAR-3 ovarian 105% | HS 578T breast 106% | NCI/ADR-RES ovarian 106% | T-47D breast 99.5%

CCC(CCC(C)C1CCC2C3CC=C4CC(O)CCC4(C)C3CCC12C)C(C)C (stereo not drawn) (tested in a mixture with another compound)
inactive: RPMI-8226 leukemia 81.4% | OVCAR-8 ovarian 89.9% | OVCAR-5 ovarian 103% | OVCAR-4 ovarian 93.7% | SK-OV-3 ovarian 127% | OVCAR-3 ovarian 103% | HS 578T breast 87.3% | NCI/ADR-RES ovarian 59.6% | T-47D breast 95.3%

CN(C)c1ccc2c(c1)/C(=N/O)c1ccccc1-2
inactive: RPMI-8226 leukemia 107% | OVCAR-8 ovarian 97.6% | OVCAR-5 ovarian 96.2% | OVCAR-4 ovarian 82.6% | SK-OV-3 ovarian 90.1% | OVCAR-3 ovarian 93.4% | HS 578T breast 36.4% | NCI/ADR-RES ovarian 41.9% | T-47D breast 85.5%

COc1cc(NC(=O)c2cc3ccccc3cc2O)c(OC)cc1Cl
active: RPMI-8226 leukemia -48.7% | OVCAR-8 ovarian 7.08% | OVCAR-5 ovarian 2.16% | SK-OV-3 ovarian -14.9% | NCI/ADR-RES ovarian -20.6% | T-47D breast 4.25%
inactive: OVCAR-4 ovarian 38.4% | OVCAR-3 ovarian 10.7% | HS 578T breast 51.7%

C[N+]1(CCC[N+]2(C)C[C@@H]3[C@H](C2)[C@@H]2C=C[C@H]3C2)CCOCC1 (stereo partly drawn)
inactive: RPMI-8226 leukemia 106% | OVCAR-8 ovarian 104% | OVCAR-5 ovarian 88.9% | OVCAR-4 ovarian 112% | SK-OV-3 ovarian 99.3% | OVCAR-3 ovarian 116% | HS 578T breast 111% | NCI/ADR-RES ovarian 107% | T-47D breast 109%

Cc1cc2c(cc1[N+](=O)[O-])NC(CNC(C)C)CC2 (stereo not drawn)
inactive: RPMI-8226 leukemia 105% | OVCAR-8 ovarian 115% | OVCAR-5 ovarian 88.7% | OVCAR-4 ovarian 95.1% | SK-OV-3 ovarian 99.7% | OVCAR-3 ovarian 96.6% | HS 578T breast 124% | NCI/ADR-RES ovarian 95.1% | T-47D breast 86.3%

CCOC(=O)/C=C(/C)Sc1cc(O)c2ccccc2c1O
inactive: RPMI-8226 leukemia 40.7% | OVCAR-8 ovarian 24.3% | OVCAR-5 ovarian 93% | OVCAR-4 ovarian 51.1% | OVCAR-3 ovarian 13.4% | NCI/ADR-RES ovarian 21.6% | T-47D breast 36.8%
active: SK-OV-3 ovarian 6.27% | HS 578T breast -28.2%

COc1cc(/C=C/C(=O)c2c(-c3ccc(F)cc3)nc3sc(C)nn23)cc(OC)c1OC
inactive: OVCAR-5 ovarian 18.7% | OVCAR-4 ovarian 44.1% | SK-OV-3 ovarian 15.5% | HS 578T breast 50.1% | NCI/ADR-RES ovarian 23.4%
active: RPMI-8226 leukemia 0.772% | OVCAR-8 ovarian 9.66% | OVCAR-3 ovarian -16.4% | T-47D breast -8.41%

O=C(Nc1ccc(Nc2ccncc2)cc1)c1ccc(Nc2ccnc3ccc([N+](=O)[O-])cc23)cc1[N+](=O)[O-]
active: HS 578T breast -5.48%
inactive: RPMI-8226 leukemia 77.8% | OVCAR-8 ovarian 44.4% | OVCAR-5 ovarian 97.4% | OVCAR-4 ovarian 91.1% | SK-OV-3 ovarian 82.8% | OVCAR-3 ovarian 98.1% | NCI/ADR-RES ovarian 52% | T-47D breast 62.2%

CCOC(=O)c1c2c(c(C)n1Cc1ccccc1)-c1nc(N)ncc1CC2
inactive: RPMI-8226 leukemia 80% | OVCAR-8 ovarian 104% | OVCAR-5 ovarian 78.6% | OVCAR-4 ovarian 105% | SK-OV-3 ovarian 118% | OVCAR-3 ovarian 125% | HS 578T breast 93.6% | NCI/ADR-RES ovarian 101% | T-47D breast 86.4%
